The panel holds about 83,000 compounds, 20% with a hit somewhere; the sample as a whole holds those more often.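 Percent growth is the endpoint: 0 to 100 indicates growth inhibition (40 means 60% inhibition), 0 means no net growth, and negative values indicate cell death.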 Unmarked numbers belong to inactive results. Active and inactive are the calls of the source. How the source made its calls: active means growth percent below 10; inactive means the rest.

The first assay has as its system SK-MEL-2 melanoma. The assay can be described thus: NCI-60 one-dose screen, 48 h (100 = growth as untreated, 0 = no growth, -100 = all killed). Particulars: 10 µM unless noted.
Take `CCN1CCN(Cc2cn(-c3ccc(S(N)(=O)=O)cc3)nn2)CC1`: the growth was 115%. On the same count and under the same terms, the same measure for `Cc1cccc2c3c(sc12)C(c1ccc(Cl)cc1)c1c(nc(CC(=O)Nc2ccccc2)[nH]c1=O)O3` (stereo not given): 68.4%; for `C=C=COc1cccc(/C(N)=N/C(N)=N/c2nc3ccccc3s2)c1`: 104%. As for `Cc1cc2nc(C(Cl)Cl)nc(-c3cccs3)n2n1`, the growth was 97.7%.

A further assay concerns EKVX NSCLC. Described as above. Particulars: 10 µM unless noted.
For `COc1cc(-c2nnc(SCc3ccc(O)c4ncccc34)n2-c2ccccc2)cc(OC)c1OC`, the growth was 4.34% (active). With `CN1c2ccccc2Sc2cc(C=C(C#N)C#N)ccc21`, the growth is 93.6%. Turning to `CC(=O)N(C)C1CCc2c(sc(NC(=O)c3ccc(C(C)(C)C)cc3)c2C(N)=O)C1` (stereo not given), the growth is 75.5%. Same read-out and setting: the same measure for `COc1cc(/C=N/NC(=O)c2cn(C3CC3)c3c(OC)c(N4CC5CCCNC5C4)c(F)cc3c2=O)ccc1O` (stereo not given): 24.9%; for `CC1(C)[C@@H](O)CC[C@]2(C)[C@H]3CC[C@@H]4[C@H]5[C@H](C(=O)/C=C\c6ccc([N+](=O)[O-])cc6)CC[C@]5(O)CC[C@@]4(C)[C@]3(C)CC[C@@H]12`: 53.1%. As to `CCCCCc1ccc(S(=O)(=O)Nc2cccc(-c3csc(NC(=O)CN4CCN(C)CC4)n3)c2)cc1`, the growth was 89.2%. Consider `O=S(=O)(NCCNc1nccc(-n2cnc3ccccc32)n1)c1ccc(Br)cc1`, for which the growth is 83.4%. As for `COc1ccccc1-n1cc(C#N)c(N)c1C(=O)c1ccc(Br)cc1`, the growth was 85.4%. For the compound `COc1cc2oc(-c3cccc(C(=O)N[C@@H](CC(C)C)C(=O)OC(C)(C)C)c3)cc(=O)c2c(OC)c1OC`, the growth was 89.7%. `CC1(C)CC[C@]23CC[C@]4(C)[C@H](CC[C@@H]5[C@@]6(C)CCCN(CO)C(C)(C)[C@@H]6CC[C@]54C)[C@H]2[C@H]1OC3`: the growth was 90.9%. Take `CCOC(=O)c1c(NC(=O)c2ccccc2C(F)(F)F)sc2c1CCC(=O)C2`: the growth was 32.2%.

In the case of `COc1ccc(N2C(=O)c3cc(Cl)ccc3NC2SCc2ccccc2)cc1` (stereo not given), the growth is 91.6%. For `CCCCCc1ccc(S(=O)(=O)Nc2cccc(-c3csc(NC(=O)CNCCN(C)C)n3)c2)cc1`, the growth was 81.4%. For `O=C1CCCc2nc(Nc3ccc(S(=O)(=O)Nc4ccc([N+](=O)[O-])cc4)cc3)ncc21`, the growth is 100%.

For `Clc1nc2ccccc2nc1-c1nnc(C2CCCCC2)o1`, the growth was 98.8%. Take `Cc1ccc(C2=NN(C)C(=O)C3(CCCC3)C2)cc1`: the growth was 102%.

For `O=C1[C@H]2Cc3c([nH]c4ccccc34)[C@@H](c3c(Cl)cccc3Cl)N2C(=O)CN1C1CCN(CC2CCCCC2)CC1`, the growth is 88.2%. In the case of `NC(=O)c1cccc(-n2ccc3cc(NC(=O)Nc4ccc(N5CCOCC5)c(C(F)(F)F)c4)ccc32)n1`, the growth is 11.2%. `COc1ccc(N2CCN(C3=C(Cl)C(=O)C(C)=C(C)C3=O)CC2)cc1`: the growth was 116%.

As for `C=C(C=O)[C@@H]1CC[C@]2(C)[C@H](C(=O)C=C3[C@H]4C[C@](C)(C(=O)OC)CC[C@]4(C)CC[C@]32C)[C@@]1(C)CCC#N`, the growth was 47.7%. The same measure, in the same setting: the same measure for `CCOc1ccc(C(=O)Nc2ncc(Cc3ccc(F)cc3)s2)cc1`: 41.3%.

As for `Cc1ccc(-c2cc3nc(C(Cl)Cl)nc(-c4cccs4)n3n2)cc1`, the growth is 66.3%.

Turning to `CCOC(=O)c1c(N)c(C#N)cn1-c1cc(OC)c(OC)c(OC)c1`, the growth is 96%. The same measure, in the same setting: the same measure for `CC(=O)C1=C(C)NC(NNC(N)=S)=NC1c1ccccc1` (stereo not given): 70.9%; for `NS(=O)(=O)c1ccc(Nc2nc(N/N=C/c3ccccn3)nc(Nc3ccccc3)n2)cc1`: 13.3%. With `Oc1cccc2ccc(-c3nnc(SCc4ccc(O)c5ncccc45)o3)nc12`, the growth is 17.5%. The same measure, in the same setting: the same measure for `O=C1CCCC2=C1C(c1c[nH]c3ccc(Br)cc13)Cc1cc(Br)ccc1N2` (stereo not given): 41.9%. Take `COC(=O)c1[nH]nc2c1C1(C(=O)N(C)c3ccccc31)C(C#N)=C(N)O2` (stereo not given): the growth was 99.3%. As to `CC1=NC2=NC(=O)/C(=C3/N=C(C)C=C(c4ccccc4)N3N)NN2C(c2ccccc2)=C1`, the growth was 83.8%. In the case of `Nc1cc(-c2c[nH]c3ccc(Br)cc23)nc2cc(-c3c[nH]c4ccc(Br)cc34)nn12`, the growth is 31.7%. On to `O=S(=O)(NCCNc1nccc(-n2cnc3ccccc32)n1)c1ccc(Cl)cc1`, for which the growth was 92.2%.
